According to the supplement of paper PMC12632987:
The full ranking holds about 4,500 sequences; the median of “median log2 fold change of GCK-ALFA target abundance (FLAG IP / Myc IP barcode read proportion)” is about 0.078, and the lowest 2% start at about -0.6. This is one part of a sample in which the lowest values are shown more often than they occur.

B1: GBRAP_160_4175 (protein)
chain: SEKLEEAEKKIKEIFEEAYKMMEGESAEERAAIVAVAFGEIILYLEEKGLLTDETEAKIDEIEDEAVEYILENPDLTEEELRELLEESAEKIIKALKENS
B2: GBRAP_160_4178 (protein)
chain: SEKIEEAEEEIEEIFEEAYEMMKGQTAEERAAIVDVAFGEIILYLEEKGLLTDETEAKIDEIRDETVSYILANPDLTDEELRELLEEAAEEIIEALRENS
B3: GBRAP_52_6269 (protein)
chain: MKELAEKLAKEFIETSLNGTEEEVKEFAKKLVETESQELIELMLEIVVEMAKSLNAEELEKLLDAFLILEDELEEAGKDTLPAEDAAAELAKLYMEKLKE
B4: GBRAP_52_5996 (protein)
chain: AEARIRALAEELVAAVLAGDEERVRAILRRIAAELSDEEIVETVRLATRLLARDPRATLEDLARFIDIVEEVLEEEGKSDRLIADVLGAIAEAIAEVEAE
B5: GBRAP_52_5997 (protein)
chain: REERIEALARELVEATLAGDDERVRALLRRIAAELSDEEIVETVRLATRLLERDPRATLEDLANFIDLVEDVLEEEGKSDELIARVLGAIAEAIYEAELE
B6: GBRAP_39_5719 (protein)
chain: EEEEEAENIFSYYEAVGAKKMYERGISLDELFAELYARARELAADDPELAAALDELRALAEAAGDEAKLAAAGLMSRLVEGEPREEILADAEKLIAYLKS
B7: GBRAP_128_3452 (protein)
chain: STEEKVKKAEELMNKIIESSDEEVPALAAELVDLIGESDDESAKAIAEVIIKKIPELSEEKLEILADVFVARRPELTPEKQEVLNEIAVAIGEEILEKEE
B8: GBRAP_125_2964 (protein)
chain: SEEEDLEALATLAKALGFDEDDVEEAVRLARKFGFKNTLIALFLAEGYDEVADLVEKLTEEEAKEVLKRLAEEIKKNPELTPEEVVKLAKELFEEVIAKK
B9: GBRAP_160_4000 (protein)
chain: MEEIEELKEEIEEIIDETIAAMEGLTPEERLTLVRGMVGEIIQLVEDSPAVSDEAEDEIAELGDELVEEVEANRDAPLEVWRELLERFLEEIKKILDKEE
B10: GBRAP_11_2888 (protein)
chain: KKEKLKELAELARKIAELIEKLLEEGTDNEELLKEIEKLLKELEKLTKEYADKGSQKLTEIAKELFKKALEDPENRKEYLEELLAAVRVLEGDYLLEYEE
B11: GBRAP_128_3538 (protein)
chain: SLEEVKKRAREVMEKIKNSSVEEAYEITKEFLEELKSLSLEEVEAAIEVLEELLPELSAEKLEAIADAMREMRPTLSPEKQRLVADLQVEALNEAEEKEE
B12: GBRAP_35_5578 (protein)
chain: EDKEMLLETVRDLAEATIEAIKEGDLDLAIALLEALLRTAELAVEELANDAEALEEIAALLERVIAAIKEHLADDPRVQALLARLEALLARTKALLAAVK
B13: GBRAP_184_5199 (protein)
chain: KVLEIEVTVSNLEEAKKKMEEILAKAKEEKADLLLILDLKTSTKEIIETIMNALGKIKKEGYAPNVLVELEGDLSDENIDLAFKLADEAGVSLVIALPEE
B14: GBRAP_11_2855 (protein)
chain: KKEKLKEIAELAKKAIELLKELLKKGVDDKELQKKIKELLEKLLELVKKYLDEASVKLAKEALESFKKSLEDPENKEKYINESLAFLEVLLGDVLLEIDE
B15: GBRAP_139_3755 (protein)
chain: SKTEEAIKEIVELVKDPNATLEEIEEKVKEIAKELDEESIKKVLKAAAEAAKSLSVERIEELEERFIKILKEEGRSEDVIDFLEGEFNEAAALSAYREEL
B16: GBRAP_196_5419 (protein)
chain: SLVQEARKINEEAEKRLKATDKEVTVVVSTGDLERHREAVEKAIDYAKEHPDELVLLVFMDDLETALEAARYAKELAEKEGVDLVVEVASRELEEHPDEE
B17: GBRAP_14_3875 (protein)
chain: MEEIKKIIDDMVAEIVAFVKEVSPEIAPEVEKRLNEIREKTLARIEETGDPLAAFDAMEEEMIAAMEEITADLPEEDRTAILAELRVRLAEARYRIDEVL
B18: GBRAP_150_3934 (protein)
chain: DLEELLLLAESVADLLDLALNEGIDRLKALKRAQELLKDLIKEADEELKEIAKKAQELIKKAIKLEEEGGEEKEIKKLLKKAQELAKELAKELEKKIEEE
B19: GBRAP_11_2819 (protein)
chain: MDEVVKELIEVLKKLAEAADKYLKEDVGDEELLKKIEELAKKALELAKKLNDPAVIREAQAILDTVEEAKKDPANREQYVANARAGARTLLANLEEEAEE
B20: GBRAP_35_5522 (protein)
chain: DSDTLTVEMLVATIEDLTLAVPDMDVETAVQIATQLIKAAEELAKDIKNNVEGLKKLRDALAKLRDALEKHYGDDPLAQQVIAQIDKLIAEIDKMIKEAK
B21: GBRAP_95_7082 (protein)
chain: EEDLETLEDLAQTAIDLYEAGFEEQAARAAKAAAEELEELGYKVADKELLTKLLTYAADLAPKYFDEEEIERWLKIAEATGAPQSIIDALRAALAAKKAA
B22: GBRAP_125_2963 (protein)
chain: SEEEDLKALATLAKALGFDEDDVAEAVELARKFGIKNTVIALFLAEGYEEVAELVEKLTEEEVREVLKELAKEIEANPDLTPEEVVELAKKLLEKKIAKK
B23: GBRAP_39_5685 (protein)
chain: EEEEEDENVVSYLEGLAAARLYETGKSLEELFEEAKKILKALAKEEPELKELIEELIELAEKKGDEAKLALIGIAVLVEEGTPLEEIKENIEKVINYFKK
B24: GBRAP_39_5686 (protein)
chain: EEEEENEDVVSYLEGLAAKYLYETGKSLEEAFEEAKKILLKLAEEHPELKELIEKLIELAEKKGEEAKLALIGIAVLVKQGTPLEEIKENIEKVIAYFES
B25: GBRAP_125_3124 (protein)
chain: AEAQALADLAAVLKALGFDDEDVAEAVELAAAHSIRGTLYAALLALGDEEGADLVAKLTEEQTKEVVAAVNAWLKAHPDATPEEVKEKLLALLKEAVAAS
B26: GBRAP_160_4816 (protein)
chain: MEKVEELLKEAEEDLLDTAEASKDLPIEDRAALLRAEGYTSILELKEELNLSDETEDKLVAIVDELVARLLANPDLTPEEVLALVKEAYEKMKKIVLEEA
B27: GBRAP_11_2768 (protein)
chain: KKEELKKAAELAEKAAKTVEKLLKEGVDNEELLKEIEELLKELKKLTEKYGNEDMKKLVKIAEELLEEIKKDPENAEEYAKELKATLDVLAGQYLLEAEE
B28: GBRAP_128_3156 (protein)
chain: SVEEVRKKTRELLEKIKESDDETARELARELFELIGTLSPEEAEAAVEVILERLPELSEEKLEILADVAREMMPKYDPYKANLLAEVEVEALNEAEELEE
B29: GBRAP_160_4781 (protein)
chain: SEKKEKLKKAIEEAAKEIKEAIDTESPEQVLTVVRGEGGDILQEAEELGIDNEEALEGLDKGIKELEAAMKAAADASPEEKKAIVDKAKEKMIETLDKLT

Each binder was assayed against GABARAP, O95166 (assay: median log2 fold change of GCK-ALFA target abundance (FLAG IP / Myc IP barcode read proportion) (log2 ratio); each designed protein is fused to an ALFA-tag nanobody in HEK293 cells to bring the named protein to FLAG-tagged glucokinase (GCK); Myc marks an untargeted standard; higher = target protein stabilised (more abundant)). Settings: target protein: 3xFLAG-MCP-GCK-ALFA reporter; HEK293 landing pad (RPLP).
Sequence of GABARAP, O95166 (O95166 whole entry, the tested form may be a part): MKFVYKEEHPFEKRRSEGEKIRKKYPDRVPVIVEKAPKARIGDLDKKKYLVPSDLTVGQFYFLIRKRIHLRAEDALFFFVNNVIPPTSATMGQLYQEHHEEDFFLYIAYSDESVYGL
In short: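 An ALFA-nanobody-fused binder library was recombined into HEK293 landing-pad cells and induced with 2 μg mL^−1 doxycycline. Cells were transfected with a plasmid expressing a FLAG-tagged target and a Myc-tagged standard. After 48 h, lysates underwent anti-FLAG and anti-Myc immunoprecipitation, and circular RNA barcodes were reverse transcribed, amplified and sequenced. Target abundance is the per-binder median log2 ratio of FLAG to Myc barcode read proportions. Barcodes needed ≥10^−7 proportion in both replicates, binders ≥3 barcodes per replicate, and a 10^−6 pseudocount was added; the two replicates were pooled.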

Binder	median log2 fold change
B1	-0.178
B2	-0.598
B3	0.267
B4	-0.179
B5	-0.74
B6	0.194
B7	0.274
B8	-0.94
B9	-0.0825
B10	-0.0328
B11	0.273
B12	-0.85
B13	-0.0295
B14	0.193
B15	0.234
B16	0.0489
B17	0.256
B18	0.0862
B19	0.324
B20	-0.0356
B21	0.268
B22	-0.725
B23	-0.604
B24	0.293
B25	-0.452
B26	0.0572
B27	0.117
B28	-0.269
B29	0.333
